Bcl-xL primary: inhibitors of human Bcl-xL; inhibition, % at 10.9 µM; Q07817; actives 0.7% (n = 320,000); GST-Bcl-xL / FITC-Bim BH3 peptide fluorescence polarization;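 active = inhibition above the mean of all tested compounds plus 3 SD, cutoff set per campaign, cut at about 30% in these data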;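 also: inhibitors lower millipolarization by displacing the labeled peptide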
EBV gp42 block: blocks Epstein-Barr virus glycoprotein 42 binding. Q1HVG2. Fluorescence polarization binding assay, mP read-out. inhibition, % (tested at 21.74 µM). actives 0.42% (n = 220,000); in the data active = inhibition above about 50%
MCL1-BIM inh: MCL1-BIM-BH3 interaction inhibition (human); GST-MCL1 / FITC-Bim-BH3 fluorescence polarization; inhibition, % at 10.9 µM; actives 0.68% (n = 320,000); AID 2057;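 active = inhibition above the mean inhibition of all tested compounds plus 3 SD, set per campaign, cut at about 40% in these data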;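 also: higher means more loss of mP so more displacement of Bim peptide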
Target sequence (Q07820 whole entry, looked up): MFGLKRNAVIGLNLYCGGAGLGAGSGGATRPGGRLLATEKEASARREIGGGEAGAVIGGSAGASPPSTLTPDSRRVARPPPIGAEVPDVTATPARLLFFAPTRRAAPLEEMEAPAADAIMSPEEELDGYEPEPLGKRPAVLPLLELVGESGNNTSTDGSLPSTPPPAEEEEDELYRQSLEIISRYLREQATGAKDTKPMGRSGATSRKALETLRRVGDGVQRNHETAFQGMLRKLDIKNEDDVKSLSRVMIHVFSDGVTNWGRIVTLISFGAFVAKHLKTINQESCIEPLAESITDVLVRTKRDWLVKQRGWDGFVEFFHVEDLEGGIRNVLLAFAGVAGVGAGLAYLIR
E coli Lon inh: inhibits E. coli Lon protease | AID 602123 | inhibition, % at 7.94 µM | purified E. coli Lon protease, fluorescence polarization | P0A9M0 | actives 0.42% (n = 360,000); in the data active = inhibition above about 13%, passing the limit was not always enough
MEX-5 binding: C. elegans MEX-5 TCR-2 RNA binding activity; Q9XUB2; MEX-5/FITC-TCR2 RNA binding, fluorescence polarization; stronger effect = lower value; activity score (negative = inhibition of binding), % at 10 µM; actives 0.38% (n = 300,000); AID 1832;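 active = inhibition past about -25% in most replicates, and total fluorescence under double the plate's negative control median, limit read from the data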
GLD-1 TGE inh: GLD-1-TGE RNA interaction inhibition (C. elegans). Q17339. actives 0.44% (n = 320,000). inhibition, % at 5.96 µM. purified GLD-1 + fluorescein TGE RNA, fluorescence polarization;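 active = percent inhibition above a per-plate cutoff, the plate mean of test compounds plus 3 SD, cut at about 30% in these data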
Bcl-xL conf: counter-screen for MCL1 inhibitors: confirmation of human Bcl-xL inhibitors; inhibition, % at 10.9 µM; actives 54% (n = 1,700); GST-Bcl-xL / FITC-Bim BH3 peptide FP binding; shares compounds with MCL1-BIM inh; AID 2166;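 active = inhibition above a cutoff equal to the mean inhibition of all tested compounds plus 3 SD, cut at about 30% in these data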
MCL1 BIM confirm: MCL1-BIM-BH3 interaction inhibition, confirmation | shares compounds with MCL1-BIM inh | GST-MCL1 / FITC-Bim-BH3 fluorescence polarization | inhibition, % at 10.9 µM | actives 61% (n = 1,700) | AID 2168;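 active = inhibition above the average of all tested compounds plus 3 SD, cut at about 40% in these data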
GLD-1 TGE cf: confirmation of C. elegans GLD-1 TGE RNA binding inhibitors; shares compounds with GLD-1 TGE inh; GLD-1/FL-TGE RNA fluorescence polarization, biochemical; inhibition, % at 5.96 µM; actives 10% (n = 550); AID 2459;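 active = average inhibition across triplicates above the hit cutoff set in the primary screen, cut at about 32% in these data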
E coli Lon conf: confirmation of E. coli Lon protease inhibitors. purified E. coli Lon, fluorescence polarization. shares compounds with E coli Lon inh. AID 602230. actives 31% (n = 1,400). inhibition, % at 7.94 µM; in the data active = inhibition above about 16%
Numbers stand for hits; . = inactive; ? = inconclusive; / = no result shown; + = active, no number. Shown are actives, neighbours in structure and some others; about 1.5% of the full set was active somewhere.

SMILES	Bcl-xL primary	EBV gp42 block	MCL1-BIM inh	E coli Lon inh	MEX-5 binding	GLD-1 TGE inh	Bcl-xL conf	MCL1 BIM confirm	E coli Lon conf	others
CCOc1ccccc1NC1=C(Cl)C(=O)N(c2ccc(OC)cc2)C1=O	.	.	.	.	.	.	/	/	/
O=C(NCc1cccnc1)C(=O)C1C(=O)Nc2ccccc21 (centres undefined)	.	.	.	.	.	.	/	/	/
Cc1ccccc1/C=C/c1cc[n+](C)cc1	.	.	.	.	.	.	/	/	/
CCOC(=O)C1=C(COC(=O)c2ccc3ccccc3c2O)NC(=O)NC1C (centres undefined)	61.4	/	87.8	49.2	/	45.6	.	.	.	GLD-1 TGE cf=.
CCC(CC)C(=O)NCc1ccc2c(c1)cc(C)n2C	.	.	.	.	.	.	/	/	/
COc1ccc(/C=C2\CCc3c2nc2ccccc2c3C(=O)O)cc1OC	98.8	.	85.6	64.9	.	117.2	.	.	.
COc1ccccc1C(=O)Oc1ccc2c(c1)O/C(=C\c1ccncc1)C2=O	123	.	142	28	-26	101	32	52	49
CCCCn1c(=O)[nH]c2nc3cc(N)ccc3nc2c1=O	+	173.5	+	+	/	+	+	+	+
Cc1cc(NC(=O)c2ccc(F)cc2F)n(-c2nc3ccccc3[nH]2)n1	.	.	.	.	.	.	/	/	/
Cc1cc(C)c[n+](-c2[nH]c(=O)sc2/C=N/NC([S-])=Nc2ccccc2)c1	129	.	167	70	-49	117	61	60	76
NC(=S)Nc1cccc2cc3ccccc3cc12	57.0	.	52.9	41.6	.	.	81.0	94.6	112.8
CCCS(=O)(=O)NC(=O)C1(C)CCN(C(=O)c2ccc3ccccc3c2)C1 (centres undefined)	/	/	/	.	/	/	/	/	/
[S-]C(=Nc1ccc(Cl)cc1)N[n+]1ccccc1	.	.	.	.	.	.	/	/	/
Cc1ccc(CN2CC[C@H]3C=CCc4cccc(c43)C2)cc1	.	/	.	.	/	.	/	/	/
Nc1ccc2nc3c(=O)n(C4CCCCC4)c(=O)[nH]c3nc2c1	+	151.7	+	+	?	+	190.8	+	182.7
O=C(C1=NN[C@@H]2C(=O)N(c3cccc(F)c3)C(=O)[C@H]12)c1ccc2ccccc2n1	.	.	.	.	.	.	/	/	/
CCOc1cccc(C2C(C(=O)c3ccc(C)o3)=C(O)C(=O)N2c2nccs2)c1 (centres undefined)	121	172	143	98	-71	143	156	183	118
CCN(C(=O)CN1CCC(C(=O)OC)CC1)c1c(N)n(Cc2ccccc2)c(=O)[nH]c1=O	/	/	/	.	/	.	/	/	/
CCOC(=O)C1=C(COC(=O)COc2ccccc2C(C)C)NC(=O)NC1C (centres undefined)	/	/	/	.	/	/	/	/	/
Cc1cc2nc3c(=O)n(CCc4ccccc4)c(=O)[nH]c3nc2cc1N	+	157.6	+	165.9	?	189.4	189.8	+	88.7
Cc1c2ccccc2nc2c(F)c(NCCO)c(F)c(F)c12	157.3	186.7	+	50.5	-30.7	83.0	+	+	+
O=C(CSc1nc2ccccc2n1S(=O)(=O)c1ccccc1)N1CCCC1	.	.	.	.	.	.	/	/	/
S=C(Nc1ccc2nc(-c3ccccn3)c(-c3ccccn3)nc2c1)N1CCOCC1	59.7	.	86.6	20.4	.	40.2	31.0	.	.	GLD-1 TGE cf=.

Bioassay records deposited in PubChem BioAssay by several laboratories.
